In paper PMC7819943, “Rice protein-binding microarrays: a tool to detect cis-acting elements near promoter regions in rice”:
The full ranking holds about 39,000 sequences; the median of “fluorescence intensity (a.u.)” is about 4,300, and the highest 2% start at about 39,000. This is one part of a sample in which the highest values are shown more often than they occur.

Each sequence was assayed against T1, OsSMF1 (Oryza sativa, UniProt Q6ZLB0 1-436) (assay: protein-binding microarray (RPBM); PBS, 2% BSA, 51.3 ng/ul salmon testes DNA, 50 uM zinc acetate, 200 nM TF, 25 C, 1 h; high values mean tight binding). Conditions: protein: recombinant; tags: N-terminal polyhistidine and DsRed monomer fusion (pET32a); chain copies: 2; label: CyDye5-dUTP incorporated in the synthesized complementary strand; 3' TTTTT single-stranded linker to array surface; dsDNA, one strand shown.
T1 sequence: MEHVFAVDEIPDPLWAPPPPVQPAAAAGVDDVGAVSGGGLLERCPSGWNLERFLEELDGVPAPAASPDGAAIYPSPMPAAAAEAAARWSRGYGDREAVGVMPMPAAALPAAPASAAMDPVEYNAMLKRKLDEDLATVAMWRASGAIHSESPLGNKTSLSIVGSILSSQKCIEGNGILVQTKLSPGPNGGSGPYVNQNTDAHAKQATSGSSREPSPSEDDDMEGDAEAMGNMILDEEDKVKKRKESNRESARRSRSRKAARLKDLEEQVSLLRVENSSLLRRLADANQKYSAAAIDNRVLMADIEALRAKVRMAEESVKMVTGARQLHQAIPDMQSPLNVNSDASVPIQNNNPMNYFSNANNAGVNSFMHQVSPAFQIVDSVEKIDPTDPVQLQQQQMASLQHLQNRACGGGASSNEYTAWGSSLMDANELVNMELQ
In short: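 Per-feature fluorescence intensity (arbitrary units), read on an Axon 4000B scanner, is the binding signal. Transcription factors carrying an N-terminal polyhistidine tag and DsRed fusion were expressed in E. coli BL21-CodonPlus and purified on Ni–NTA. A custom Agilent array, made double-stranded by primer extension with Cy5-dUTP and blocked with 2% BSA, was incubated with 200 nM protein in PBS, 2% BSA, salmon testes DNA and 50 µM zinc acetate at 25 °C for 1 h and then washed.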

First: CTCCTTGACAACCAGCACCGATCCCTGAGTCACCCAACGACGGAGTCACCTAGTGCAG
Second: TTCTGTAACATAGGCTAACGTCAACGTGGCATTCATTTTGCGGAGTCACCTAGTGCAG
The binding signal of the first is lower: 6120 fluorescence intensity (a.u.) for the first, 13200 fluorescence intensity (a.u.) for the second.

Going from “AAATAATTTATGAATAAAACTTTTATCTACGTGTTCTTAACGGAGTCACCTAGTGCAG” to “CTGCACATAATAACGTGGATGAATCTTAAACGTCCATTTACGGAGTCACCTAGTGCAG”, the binding signal rises from 4110 fluorescence intensity (a.u.) to 47100 fluorescence intensity (a.u.).

Compared with “ATTAGTTTTATTAAATCTTACATTGAATATATTTTGATAACGGAGTCACCTAGTGCAG”, “TATTTAAGTCAGTACTAAAGCACACATGTACAAATTTTACCGGAGTCACCTAGTGCAG” is higher in binding signal: 3390 fluorescence intensity (a.u.) for the first, 4160 fluorescence intensity (a.u.) for the second.

First: ACCAAACACCGCAAAATAAACAGTCATCCTCCGCACCGCGCGGAGTCACCTAGTGCAG
Second: ATAACAGCGGGCCTTACGTGTACATGATAGTATATAGTACCGGAGTCACCTAGTGCAG
The binding signal of the first is lower: 4480 fluorescence intensity (a.u.) for the first, 7000 fluorescence intensity (a.u.) for the second.

First: AAAATAAAATTTATTAATAATATTTTATCTATATTTACGACGGAGTCACCTAGTGCAG
Second: ATATTTAACAACGGATCAAATGATAGGAAAATAATTAATACGGAGTCACCTAGTGCAG
The binding signal of the first is higher: 30400 fluorescence intensity (a.u.) for the first, 4700 fluorescence intensity (a.u.) for the second.

Compared with “ACAGACTTGTTTAAGTTACAAGACGATACTATAAGAATTTCGGAGTCACCTAGTGCAG”, “CAGAAAACAATAGTTATATTTAAGATGGGACGAATGGAGTCGGAGTCACCTAGTGCAG” is higher in binding signal: 41100 fluorescence intensity (a.u.) for the first, 53100 fluorescence intensity (a.u.) for the second.

Going from “TTTATTAATATATATATATATATATATATATATATATATACGGAGTCACCTAGTGCAG” to “CTATTAGAATATTTTATAATAGTTAATAGTTAATTAATTACGGAGTCACCTAGTGCAG”, the binding signal rises from 7400 fluorescence intensity (a.u.) to 39700 fluorescence intensity (a.u.).

Compared with “ATATAAGATGTAACTATTACGATGTTTCATGATACAAGTACGGAGTCACCTAGTGCAG”, “TGAAACGGAGGGAGTATTATTAATATCTTAAGATGGACGACGGAGTCACCTAGTGCAG” is lower in binding signal: 15000 fluorescence intensity (a.u.) for the first, 6690 fluorescence intensity (a.u.) for the second.

First: AATTACATAATTTTAATACGAAGATGAATGATCAAATATACGGAGTCACCTAGTGCAG
Second: GTTTGTTGTCGATACAATCACTAGTTGTGTTTGTTAATTTCGGAGTCACCTAGTGCAG
The binding signal of the first is higher: 56600 fluorescence intensity (a.u.) for the first, 4170 fluorescence intensity (a.u.) for the second.

Going from “TTATTAATATATTTAATTTAATGATCCGAGATAACATATCCGGAGTCACCTAGTGCAG” to “ATCAACAACTGTATTTAAAATGGGACGAATAGAGTAAATGCGGAGTCACCTAGTGCAG”, the binding signal falls from 35600 fluorescence intensity (a.u.) to 20200 fluorescence intensity (a.u.).

Compared with “GAGCGAGGCGAGGGTGGGGAGGCGGAGGAGGATGTCCAGGCGGAGTCACCTAGTGCAG”, “ATTTGATAAATGGGATGCCACGTGTACACCACGTCAACAGCGGAGTCACCTAGTGCAG” is higher in binding signal: 4580 fluorescence intensity (a.u.) for the first, 31000 fluorescence intensity (a.u.) for the second.

With “GATCAGATCGCACGCTGAGACGTATAGACGACGTGGGTCCCGGAGTCACCTAGTGCAG” the binding signal was 4650 fluorescence intensity (a.u.).
